Laboratory results: PubChem BioAssay AID651930 (Southern Research Specialized Biocontainment Screening …, 2012)
A number with no mark means an inactive call. No rule for the calls is given here.

assay: Vero 76 cell cytotoxicity, dose response, cytotoxicity control for VEEV inhibitor project, set 9 (AID 651930); details: Vero 76 cytotoxicity; series mostly up to 25 µM; viability: at the top concentration

SMILES | viability
CN1CCN(C)C(=Nc2ccc(F)cc2C(=O)Nc2ccccc2)C1 | 99.3% [at 50 µM]
CN1CCN(C)C(=Nc2ccc([N+](=O)[O-])cc2C(=O)Nc2ccccc2)C1 | 83.9%
COc1cccc(-n2c(CN3CCNCC3)nc3ccc([N+](=O)[O-])cc3c2=O)c1 | 84.9%
CCN1CCN(Cc2nc3ccc(C#N)cc3c(=O)n2-c2ccccc2)CC1 | 87.5%
O=c1c2cc([N+](=O)[O-])ccc2nc(CN2CCNCC2)n1-c1ccccc1 | 96.2%
